Assay outcomes from PubChem BioAssay.
Rows were chosen to be rich in hits. Some 19% of all compounds tested hit in one or more screens of this group.
Chronic BCR inh: qHTS Assay to Find Inhibitors of Chronic Active B-Cell Receptor Signaling. ABC-DLBCL IkBa-CBG/CBR reporter, luminescence ratio, 4 h. Potency, µM (series often up to 46.1 µM), inactives show at the top dose activity change, negative = inhibition, usual class: inhibitors. hit rate 0.05% among 340,000; active means well fitted inhibition curve with a large enough effect in the signal ratio, with a control signal flat, not every such curve was filed as active; inconclusive means small, poorly fitted or top-dose-only effect, or effect the other way, or a change in a side signal; the % refers to the signal ratio;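 further: potency means the concentration at half of the fitted maximal effect; plate controls were basal doxycycline-induced cells for no effect and cells given 10 µM MG132 for full effect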
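Doxycycline induced both beetle luciferases in TMD8 lymphoma cells; IKK-driven degradation limits the IkappaBalpha-fused green signal, while red luminescence normalises for cell number and nonspecific effects. Compounds tested up to 46 uM, 4 hrs.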
IL1B secr inh: qHTS for Inhibitors of Inflammasome Signaling: IL-1-beta AlphaLISA Primary Screen; THP-1 LPS/ATP IL-1B secretion, AlphaLISA, 16 h; active compounds read low; activity change, % at 57.5 µM; hit rate 4.7% among 360,000; in the data active means activity change below about -50%; inconclusive means mostly about -30% to -49%; further: on the % scale 0 is the no-effect control and ±100 the full control effect
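THP-1 cells pretreated 1 hr with compounds (up to 57.5 uM final), then stimulated with LPS (250 ng/mL final) plus ATP (1.25 mM final); secreted IL-1B measured by AlphaLISA after 16 hr, decreased signal indicating inhibition.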
SW480 rerep: A quantitative high throughput screen for small molecules that induce DNA re-replication in SW480 colon adenocarcinoma cells; Potency, µM (highest dose often 46.1 µM), for inactives: at the highest dose re-replication activation, most hits filed as activators; SW480 DNA re-replication, Hoechst DNA content imaging, 48 h; hit rate 1.8% among 340,000; further: potency means the concentration at half of the fitted maximal effect; % of control where 0% means no effect; nearly all actives have a fitted effect of over 55% in size
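250 cells/well; 23 nL cpd via pin tool; 48 hr, 37 C, 5% CO2; Hoechst 40 min; imager read of total nuclear intensity, ex 405/em 500-530 nm.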
MCF10A rerep: A quantitative high throughput screen for small molecules that induce DNA re-replication in MCF 10a normal breast cells | Potency, µM (titrated, usually from 46.1 µM), for inactives: top-dose activity, positive = re-replication, hits mostly activators | hit rate 2.9% among 350,000 | MCF 10A DNA re-replication, Hoechst nuclear intensity, 48 h; further: potency means the concentration at half of the fitted maximal effect; % of control where 0% means no effect; nearly all actives have a fitted effect of over 50% in size
TDP1 cell noCPT: qHTS for Inhibitors of human tyrosyl-DNA phosphodiesterase 1 (TDP1): qHTS in cells in absence of CPT. DT40 Tdp1-/- hTDP1 cells, no CPT, ATP luminescence, 48 h. Potency, µM (titrated, usually from 46.2 µM), inactives show at the top dose activity change, negative = growth inhibition, most hits filed as inhibitors. hit rate 15% among 420,000; further: potency means the concentration at half of the fitted maximal effect; on the % scale 0 is the no-effect control and ±100 the full control effect; nearly all actives have a fitted effect of over 55% in size
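Stably hTDP1-transfected Tdp1-null chicken DT40 cells were treated with library compounds minus camptothecin and grown for at least 48 hr at 37 °C, after which cellular ATP was quantified by luminescence.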
TDP1 cell CPT: qHTS for Inhibitors of human tyrosyl-DNA phosphodiesterase 1 (TDP1): qHTS in cells in presence of CPT; AID 686979, 2013; Potency, µM (doses to about 46.2 µM), for the others: top-dose activity change, negative = growth inhibition, actives largely listed as inhibitors; hit rate 12% among 420,000; chicken DT40 Tdp1-/-;hTDP1 cells + 20 nM CPT, ATP luminescence, 48 h; further: potency means the concentration at half of the fitted maximal effect; on the % scale 0 is the no-effect control and ±100 the full control effect; nearly all actives have a fitted effect of over 55% in size
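Chicken DT40 Tdp1-/- cells stably complemented with human TDP1 were seeded at 400 cells/well in medium containing 20 nM camptothecin, exposed to pin-transferred compounds, and grown at 37 °C for at least 48 hr. Viability was read as ATP luminescence.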
* marks the source's active call; other numbers are inactive results; ? = inconclusive; . = not tested or not shown. Unless noted, the call rests on the fitted dose curve; in most records, active means well fitted curve in the direction sought with a large enough effect; inconclusive means small, poorly fitted or top-dose-only effect, or another doubt; inactive means no such curve, though single readings can be large; an effect the other way counts as inactive or inconclusive.

SMILES | Chronic BCR inh | IL1B secr inh | SW480 rerep | MCF10A rerep | TDP1 cell noCPT | TDP1 cell CPT
Cc1ccc(NC(=S)Nc2ccc(Cl)c(Cl)c2)c(OC(F)F)c1 | 25.0% | ? | -2.5% | ? | 18.4µM* | 20.6µM*
COC(=O)C[C@@H]1C[C@H]2c3cc(NS(C)(=O)=O)ccc3O[C@H]2[C@H](CO)O1 | . | 16.4 | . | . | -21.0% | -8.6%
CC(Nc1cc(N2CCN(C(=O)C(C)(C)C)CC2)ccc1[N+](=O)[O-])c1ccccc1 (configuration not stated) | -1.0% | -29.0 | 14.8% | 17.8% | 23.1µM* | ?
CCOC(=O)c1n[nH]n(-c2cc(Cl)cc(Cl)c2)c1=O | ? | 4.5 | -9.9% | -4.7% | -4.3% | 1.0%
CCOC(=O)[C@]12CCCC=C1N(CCC1=CCCCC1)C(=O)[C@H](CC(=O)NCc1ccc(C)o1)C2 | . | -26.1 | . | . | 13µM* | ?
COc1ccccc1NS(=O)(=O)c1ccc(C)c(C(=O)NCC2(N(C)C)CCCCC2)c1 | -2.2% | ? | -9.0% | 12.9% | 1.7% | 2.6%
CC1(NC(=O)CCc2nc3ccccc3c(=O)[nH]2)CCS(=O)(=O)C1 (configuration not stated) | 0.4% | 10.1 | ? | 0.4% | 15.5% | 3.9%
O=c1o[nH]c(-c2ccccc2)c1-c1ccccc1 | . | 22.7 | -62.6% | 0.3% | -28.5% | -9.7%
Nc1ccc(-n2c(N)c(C(=O)NCc3ccc4c(c3)OCO4)c3nc4ccccc4nc32)cc1 | . | -14.0 | 20.6µM* | 16.4µM* | ? | ?
CCOc1ccc(C2=CC(c3cccc(Br)c3)n3c(nc4ccccc43)N2)cc1Cl (configuration not stated) | ? | . | . | . | 13µM* | ?
CN(C)/C=N/C(=S)Nc1ccc(Cl)c(Cl)c1 | -19.6% | -91.2* | 4.3% | 8.6% | ? | ?
Cc1ccccc1NC(=O)Cc1nc(COC(=O)c2cccc([N+](=O)[O-])c2)cs1 | -0.7% | 0.0 | -2.7% | 1.3% | -6.6% | -15.1%
Cc1ccc2sc(N(CCN(C)C)C(=O)c3ccc(S(=O)(=O)N4CC(C)OC(C)C4)cc3)nc2c1C (configuration not stated) | 12.0% | -64.5* | 0.0% | -0.7% | -23.3% | ?
CCN(CC)CCCNC(=O)CSc1nc(-c2ccc(OC)cc2)cc(C(F)(F)F)n1 | -14.5% | . | . | . | ? | ?
CCCOc1ccc(N2C(=O)CC(N3CCC(C(=O)OCC)CC3)C2=O)cc1 (configuration not stated) | -1.7% | 19.5 | 2.3% | 14.6µM* | -18.9% | ?
COc1cc(NS(=O)(=O)c2ccc(NC(=O)C(C)Oc3ccc(Cl)cc3Cl)cc2)nc(OC)n1 (configuration not stated) | . | . | . | . | -2.9% | -13.2%
COc1ccc(Br)cc1CSC(=N)N | -11.1% | -88.0* | -4.0% | -7.3% | ? | ?
O=C1CCCN1C(=O)COc1ccccc1[N+](=O)[O-] | -10.0% | 5.3 | ? | -0.7% | -17.4% | -8.0%
COc1ccccc1-c1c(C(F)(F)F)oc2c(CN3CCCCC3C)c(O)ccc2c1=O (configuration not stated) | . | . | . | . | -29.8% | ?
CCN(CC)C(=O)CSc1nc2ccccc2c(=O)n1CCC(=O)N1CCN(c2ccccc2)CC1 | -2.9% | 6.8 | -2.4% | -0.6% | ? | 16.4µM*
COc1cc(-c2noc(C)c2C#Cc2ccc(N)cc2)cc(OC)c1OC | ? | 69.3 | 1.16µM* | ? | 0.517µM* | 0.82µM*
